What all share (set-up): scale not given: direction of the effect not stated beside the values
Assay [1] addresses Protein translocase subunit SecA (Escherichia coli (strain K12)) (UniProt P10408). Nature of the assay: Assay to Identify E. coli SecA ATPase Inhibitors. Particulars: 30 µM. The format is functional.
For assay [2], the target named is T1, Ubiquitin-activating enzyme e1, putative (Leishmania donovani (strain BPK282A1)) (UniProt E9BSI1).
T1 sequence (whole entry): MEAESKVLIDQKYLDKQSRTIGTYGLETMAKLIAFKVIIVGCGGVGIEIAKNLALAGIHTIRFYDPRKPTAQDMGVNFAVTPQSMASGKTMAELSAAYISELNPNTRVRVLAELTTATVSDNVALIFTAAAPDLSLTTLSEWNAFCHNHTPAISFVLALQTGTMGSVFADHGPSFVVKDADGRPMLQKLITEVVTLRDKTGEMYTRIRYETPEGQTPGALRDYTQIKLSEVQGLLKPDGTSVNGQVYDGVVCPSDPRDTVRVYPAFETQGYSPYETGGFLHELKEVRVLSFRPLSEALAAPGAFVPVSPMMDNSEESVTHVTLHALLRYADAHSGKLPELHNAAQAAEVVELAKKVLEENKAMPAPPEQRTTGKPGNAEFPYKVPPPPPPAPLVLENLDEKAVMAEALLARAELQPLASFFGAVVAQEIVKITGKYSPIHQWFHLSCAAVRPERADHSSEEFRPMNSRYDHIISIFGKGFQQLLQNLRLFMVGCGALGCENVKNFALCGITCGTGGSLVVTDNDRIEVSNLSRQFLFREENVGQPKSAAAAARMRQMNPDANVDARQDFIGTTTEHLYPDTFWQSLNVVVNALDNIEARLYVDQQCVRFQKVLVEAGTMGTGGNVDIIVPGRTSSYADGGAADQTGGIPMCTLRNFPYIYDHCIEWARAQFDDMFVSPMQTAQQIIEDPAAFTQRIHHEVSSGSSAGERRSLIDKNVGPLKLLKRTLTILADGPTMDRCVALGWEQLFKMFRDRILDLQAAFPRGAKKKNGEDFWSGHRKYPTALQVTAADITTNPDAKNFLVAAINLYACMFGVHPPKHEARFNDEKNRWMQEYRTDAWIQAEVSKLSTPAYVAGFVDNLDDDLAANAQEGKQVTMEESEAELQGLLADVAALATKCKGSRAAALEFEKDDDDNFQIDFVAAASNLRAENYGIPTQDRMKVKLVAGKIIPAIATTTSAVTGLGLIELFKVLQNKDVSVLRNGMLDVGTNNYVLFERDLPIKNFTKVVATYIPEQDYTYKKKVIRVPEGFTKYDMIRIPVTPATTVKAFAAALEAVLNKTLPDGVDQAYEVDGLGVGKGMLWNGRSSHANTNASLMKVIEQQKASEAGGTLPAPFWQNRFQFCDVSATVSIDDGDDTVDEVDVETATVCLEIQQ
Nature of the assay: Leishmania donovani Ubiquitin Activating Enzyme (LdE1). Format: functional. Particulars: 30 µM.

For assay [3], the target named is AMP-activated protein kinase, AMPK (Homo sapiens) (UniProt P54646+O43741+P54619+Q9UGJ0+Q9Y478+Q13131+Q9UGI9). The assay is described as follows: AMP-dependent Kinase enzyme assay. An in vitro enzyme assay that detects ADP turnover that is directly proportional to AMPK activity. This uses naive AMPK that is activated during the assay with MK-8722. Format: functional. The settings on record: 30 µM.

The target in assay [4] is Sialic acid-binding Ig-like lectin 9 (Homo sapiens) (UniProt Q9Y336). Nature of the assay: Hs-Siglec9 ALPHAscreen SOP 20170721. Particulars: 10 µM. Background: Alpha assays give light when donor and acceptor beads are brought close together.
Another assay has as its system Trypanosoma cruzi. Nature of the assay: Trypanosoma cruzi phosphomannomutase and mannose-1-phosphate guanylyltransferase assay. Particulars: 10 µM. The format is functional.
Assay [5] deals with T2, Arginase-2, mitochondrial (Homo sapiens) (UniProt P78540).
T2 sequence (whole entry): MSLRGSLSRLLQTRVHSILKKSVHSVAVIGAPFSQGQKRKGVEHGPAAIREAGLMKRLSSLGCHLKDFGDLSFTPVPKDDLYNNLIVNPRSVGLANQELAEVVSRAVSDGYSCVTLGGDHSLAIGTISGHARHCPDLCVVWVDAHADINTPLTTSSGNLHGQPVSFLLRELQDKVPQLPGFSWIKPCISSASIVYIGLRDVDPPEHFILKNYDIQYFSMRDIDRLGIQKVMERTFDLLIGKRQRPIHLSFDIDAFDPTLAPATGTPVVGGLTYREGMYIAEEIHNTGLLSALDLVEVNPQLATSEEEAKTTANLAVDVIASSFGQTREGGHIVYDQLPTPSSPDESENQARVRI
The assay is described as follows: in vitro enzyme assay to detect the production of urea directly proportional to the activity of Arginase II. Also: in the data most compounds retested in dose-response had high values. The format is functional. Particulars: 33.3 µM.

In assay [6] the target is T3, Proteasome subunit beta (Trypanosoma cruzi) (UniProt O96673).
T3 sequence (whole entry): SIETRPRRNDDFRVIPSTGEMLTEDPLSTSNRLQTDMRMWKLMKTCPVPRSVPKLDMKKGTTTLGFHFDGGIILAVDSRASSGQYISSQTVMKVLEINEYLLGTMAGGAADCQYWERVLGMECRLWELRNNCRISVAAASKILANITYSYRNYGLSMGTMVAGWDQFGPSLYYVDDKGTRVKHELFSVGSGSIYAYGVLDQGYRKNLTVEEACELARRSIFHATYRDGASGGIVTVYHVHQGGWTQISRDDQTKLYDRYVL
Nature of the assay: Trypanosoma cruzi proteasome chymotrypsin-like activity (TcProtChymo) assay. Also: in the data most compounds retested in dose-response had high values. The format is functional. Particulars: 9.37 µM.

The species named for the next assay is Homo sapiens. Nature of the assay: To identify inhibition of the IFN signalling (Jak-Stat) pathway via expression of an eGFP reporter gene under the control of an IFN-stimulated response element (ISRE) containing MxA promoter. Format: functional. Particulars: 30 µM. Background: A reporter such as luciferase makes a cellular process visible.
The target of assay [7] is T4, Tyrosyl-tRNA synthetase, putative (Trypanosoma cruzi (strain CL Brener)) (UniProt Q4DSP6).
T4 sequence (whole entry): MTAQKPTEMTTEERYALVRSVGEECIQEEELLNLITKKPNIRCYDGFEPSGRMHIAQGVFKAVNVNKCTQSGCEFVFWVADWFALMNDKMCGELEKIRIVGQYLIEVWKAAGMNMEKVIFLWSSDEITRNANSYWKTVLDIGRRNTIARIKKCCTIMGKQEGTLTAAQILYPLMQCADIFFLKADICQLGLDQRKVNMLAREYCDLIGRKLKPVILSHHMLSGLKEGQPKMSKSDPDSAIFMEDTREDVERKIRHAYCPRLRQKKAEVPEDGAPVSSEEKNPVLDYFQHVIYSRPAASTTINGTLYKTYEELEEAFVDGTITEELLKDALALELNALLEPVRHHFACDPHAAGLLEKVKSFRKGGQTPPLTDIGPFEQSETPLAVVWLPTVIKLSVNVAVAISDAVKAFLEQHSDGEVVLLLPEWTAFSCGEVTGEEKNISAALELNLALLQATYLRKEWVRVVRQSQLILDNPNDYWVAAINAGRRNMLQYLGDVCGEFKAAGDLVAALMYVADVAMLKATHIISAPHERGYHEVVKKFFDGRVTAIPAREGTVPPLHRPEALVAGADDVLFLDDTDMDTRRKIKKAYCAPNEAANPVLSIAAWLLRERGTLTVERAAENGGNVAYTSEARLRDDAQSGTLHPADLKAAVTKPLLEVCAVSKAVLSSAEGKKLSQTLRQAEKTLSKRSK
Nature of the assay: Trypanosoma cruzi tyrosyl tRNA synthetase (TcYRS) _High Tyrosine SOP. Also: in the data most compounds retested in dose-response had high values. Format: functional. Particulars: 30 µM.

Assay [8] addresses T4, Tyrosyl-tRNA synthetase, putative (Trypanosoma cruzi (strain CL Brener)). Nature of the assay: Trypanosoma cruzi tyrosyl tRNA synthetase (TcYRS) SOP. The format is functional. The settings on record: 30 µM.
Assay [9] has as its target Chromo domain-containing protein 1 (Saccharomyces cerevisiae (strain ATCC 204508 / S288c) (Baker's yeast)) (UniProt P32657). The assay is described as follows: ScCHD-1 Enzyme Inhibition Assay. Also: in the data most compounds retested in dose-response had high values. The format is functional. The settings on record: 30 µM.

The text below walks through data of ChEMBL document CHEMBL3988442, “University of Dundee, Small-Polar-MMV Screening Library” (2021).

The structures appear in SMILES notation. For some of these results: Results with a measured potency or affinity are listed apart.

Chromo domain-containing protein 1 (Saccharomyces cerevisiae (strain ATCC 204508 / S288c) (Baker's yeast)), sequence (P32657 whole entry, the tested form may be a part): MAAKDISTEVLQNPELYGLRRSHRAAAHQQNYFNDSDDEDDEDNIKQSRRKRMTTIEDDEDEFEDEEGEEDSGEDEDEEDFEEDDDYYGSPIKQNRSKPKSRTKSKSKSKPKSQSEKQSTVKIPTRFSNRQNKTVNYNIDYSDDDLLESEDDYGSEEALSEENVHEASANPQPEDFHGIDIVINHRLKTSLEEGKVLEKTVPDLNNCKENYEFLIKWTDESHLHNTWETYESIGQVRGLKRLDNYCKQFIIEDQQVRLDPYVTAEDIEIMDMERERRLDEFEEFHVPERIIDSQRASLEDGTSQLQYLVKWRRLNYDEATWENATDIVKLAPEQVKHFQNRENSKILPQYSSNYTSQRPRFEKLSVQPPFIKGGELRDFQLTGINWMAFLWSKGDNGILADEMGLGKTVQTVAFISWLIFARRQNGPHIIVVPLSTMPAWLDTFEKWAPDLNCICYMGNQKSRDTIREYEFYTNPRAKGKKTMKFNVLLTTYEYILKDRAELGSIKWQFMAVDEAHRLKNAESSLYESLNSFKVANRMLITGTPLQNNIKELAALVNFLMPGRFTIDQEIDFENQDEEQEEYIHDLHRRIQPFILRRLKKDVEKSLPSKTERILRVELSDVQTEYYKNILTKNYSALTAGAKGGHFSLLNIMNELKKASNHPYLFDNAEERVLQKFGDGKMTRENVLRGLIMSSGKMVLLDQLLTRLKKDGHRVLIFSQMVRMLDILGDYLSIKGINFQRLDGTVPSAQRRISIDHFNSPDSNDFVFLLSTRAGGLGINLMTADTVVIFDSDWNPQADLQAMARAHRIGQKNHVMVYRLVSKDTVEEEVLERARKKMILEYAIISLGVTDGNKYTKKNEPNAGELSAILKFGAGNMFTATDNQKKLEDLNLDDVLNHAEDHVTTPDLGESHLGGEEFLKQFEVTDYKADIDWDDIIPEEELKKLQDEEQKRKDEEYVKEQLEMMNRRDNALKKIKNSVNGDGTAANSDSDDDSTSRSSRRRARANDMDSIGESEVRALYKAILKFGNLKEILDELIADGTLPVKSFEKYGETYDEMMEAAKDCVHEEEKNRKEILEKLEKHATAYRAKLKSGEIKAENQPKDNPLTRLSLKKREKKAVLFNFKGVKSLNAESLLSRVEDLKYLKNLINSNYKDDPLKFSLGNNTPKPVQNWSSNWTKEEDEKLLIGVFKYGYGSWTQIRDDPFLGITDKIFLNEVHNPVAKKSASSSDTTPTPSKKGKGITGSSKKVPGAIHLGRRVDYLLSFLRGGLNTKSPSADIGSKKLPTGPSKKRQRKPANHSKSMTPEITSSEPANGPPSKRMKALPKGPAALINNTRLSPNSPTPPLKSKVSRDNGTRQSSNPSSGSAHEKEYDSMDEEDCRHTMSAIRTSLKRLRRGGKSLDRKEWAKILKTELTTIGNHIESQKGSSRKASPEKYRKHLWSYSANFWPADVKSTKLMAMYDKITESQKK
Protein translocase subunit SecA (Escherichia coli (strain K12)), sequence (P10408 whole entry): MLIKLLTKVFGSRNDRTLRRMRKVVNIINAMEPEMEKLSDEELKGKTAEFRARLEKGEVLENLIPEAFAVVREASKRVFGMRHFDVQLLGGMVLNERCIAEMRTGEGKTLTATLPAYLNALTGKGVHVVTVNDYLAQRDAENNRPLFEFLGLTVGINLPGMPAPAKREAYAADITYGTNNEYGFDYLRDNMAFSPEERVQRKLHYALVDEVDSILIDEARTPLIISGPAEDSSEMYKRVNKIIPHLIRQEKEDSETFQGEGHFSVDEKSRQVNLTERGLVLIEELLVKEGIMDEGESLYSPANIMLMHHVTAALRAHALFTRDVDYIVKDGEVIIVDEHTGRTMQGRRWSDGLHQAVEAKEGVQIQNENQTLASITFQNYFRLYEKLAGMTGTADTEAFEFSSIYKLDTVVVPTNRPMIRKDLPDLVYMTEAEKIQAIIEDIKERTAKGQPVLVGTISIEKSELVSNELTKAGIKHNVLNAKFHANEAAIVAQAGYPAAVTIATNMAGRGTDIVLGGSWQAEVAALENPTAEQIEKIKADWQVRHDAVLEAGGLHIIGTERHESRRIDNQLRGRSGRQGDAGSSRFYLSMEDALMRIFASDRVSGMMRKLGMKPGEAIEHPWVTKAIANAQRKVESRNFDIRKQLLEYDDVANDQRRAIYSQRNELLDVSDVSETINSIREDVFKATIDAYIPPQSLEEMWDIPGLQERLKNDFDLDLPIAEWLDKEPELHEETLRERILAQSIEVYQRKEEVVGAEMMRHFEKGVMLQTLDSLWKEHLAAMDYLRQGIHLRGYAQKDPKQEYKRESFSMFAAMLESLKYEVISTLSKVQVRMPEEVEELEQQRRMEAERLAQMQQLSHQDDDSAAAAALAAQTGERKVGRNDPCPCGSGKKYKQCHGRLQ
Sialic acid-binding Ig-like lectin 9 (Homo sapiens), sequence (Q9Y336 whole entry): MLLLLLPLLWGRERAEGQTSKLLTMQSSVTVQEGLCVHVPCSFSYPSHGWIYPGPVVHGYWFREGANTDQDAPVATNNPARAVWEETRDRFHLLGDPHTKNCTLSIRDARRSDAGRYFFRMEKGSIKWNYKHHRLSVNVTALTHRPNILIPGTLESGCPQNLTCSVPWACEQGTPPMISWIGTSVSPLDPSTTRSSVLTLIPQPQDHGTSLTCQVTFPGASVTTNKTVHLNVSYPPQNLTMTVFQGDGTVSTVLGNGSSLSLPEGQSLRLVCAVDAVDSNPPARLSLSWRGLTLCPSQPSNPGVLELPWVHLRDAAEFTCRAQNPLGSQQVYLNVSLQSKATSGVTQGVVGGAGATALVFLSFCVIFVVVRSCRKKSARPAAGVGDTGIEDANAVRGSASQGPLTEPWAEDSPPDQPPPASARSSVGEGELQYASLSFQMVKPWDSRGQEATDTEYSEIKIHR

Turning to `CN(C)CC1(O)CCN(S(=O)(=O)c2ccc(F)cc2)C1` (stereo not drawn), the Percent Effect in assay [1] is -4.76%; in assay [2] it was 20.3%; in assay [3], 6.17%; in [4], -4.76%; in the assay on Trypanosoma cruzi, 3.36%; in assay [5], -3.94%. For the same compound, the Percent Effect in [6] is 17.3%; in the assay listed under Homo sapiens, 10.1%; in assay [7], 5.38%; in assay [8], 9.09%; in assay [9] it was 65.3%.
Consider `CCc1nc(C)c(C(=O)NCCNc2ncccn2)s1`, for which the Percent Effect in [1] is -4.61%; in assay [2], 15.8%; in [3], -1.87%; in assay [4] it was -4.05%; in the assay on Trypanosoma cruzi, -2.52%; in assay [5], 0%. The Percent Effect in assay [6] was 2.28%; in the assay listed under Homo sapiens it was -2.51%; in assay [7] it was 9.36%; in assay [8], 16.1%; in assay [9], -3.7%.
As to `Cc1nc2c(c(C)c1CC(=O)Nc1ccc(Cl)cc1)c(=O)[nH]n2C`, the Percent Effect in [1] is -8.55%; in assay [2], 10.7%; in assay [3] it was -2.37%; in assay [4], 20.4%; in the assay on Trypanosoma cruzi, 5.36%; in assay [5], 6.77%. The Percent Effect in assay [6] was 6.97%; in the assay listed under Homo sapiens it was 11.7%; in assay [7], 3.83%; in assay [8], 13.6%; in assay [9] it was 3.39%.
`Cc1cnn(CCC(=O)N2CCC(Nc3cccnn3)CC2)c1`: the Percent Effect in assay [1] is -6.66%; in assay [2], 5.41%; in assay [3], 1.21%; in assay [4], 3.62%; in the assay with Trypanosoma cruzi, -5%; in assay [5] it was -2%. The Percent Effect is -3.6% in assay [6]; 16.4% in the assay listed under Homo sapiens; 0.493% in assay [7]; -8.64% in assay [8]; 2.32% in assay [9].
Regarding `COCCC(=O)N1CCC(c2noc3nc(C)cc(C(F)(F)F)c23)CC1`, the Percent Effect in assay [1] is -0.633%; in assay [2], 6.76%; in [3] it was 7.83%; in assay [4], 4.3%; in the assay with Trypanosoma cruzi, -6.13%; in assay [5], -2.55%. For the same compound, the Percent Effect was 13.1% in assay [6]; 8.05% in the assay filed under Homo sapiens; 2.15% in assay [7]; 6.49% in assay [8]; 9.94% in [9].
For the compound `Cc1ccsc1CNC(=O)Cc1c(C)nc2c(c1C)c(=O)[nH]n2C`, the Percent Effect in assay [1] was -4.14%; in assay [2], 10.4%; in [3] it was 5.94%; in assay [4], 8.57%; in the assay on Trypanosoma cruzi it was -2.06%; in [5], 2.32%. Also, the Percent Effect in [6] is 5.25%; in the assay filed under Homo sapiens, 21.2%; in [7], 2.86%; in assay [8] it was 11.8%; in assay [9], -20.4%.
As for `Cc1cnn(CCNCc2nc(-c3ccccc3Cl)no2)c1`, the Percent Effect was -4.16% in [1]; 10.5% in assay [2]; 0.118% in assay [3]; -5.56% in [4]; 9.77% in the assay with Trypanosoma cruzi; -4.98% in assay [5]. In addition, the Percent Effect was 16.5% in [6]; 12.2% in the assay listed under Homo sapiens; 5.39% in assay [7]; 17.1% in assay [8]; -13.7% in [9].
`CN1CCN(Cc2nc3ccccc3[nH]2)[C@H]2CS(=O)(=O)C[C@H]21`: the Percent Effect was -1.9% in assay [1]; 8.11% in assay [2]; -2.29% in assay [3]; -1.77% in [4]; -1.07% in the assay on Trypanosoma cruzi; -1.24% in assay [5]. Besides, the Percent Effect was 13.1% in assay [6]; 5.83% in the assay listed under Homo sapiens; 10.8% in [7]; 18.5% in [8]; -2.69% in assay [9].
